Consider 14 sequences from paper PMC5700166.

Common to all, as to assay: protein-binding microarray (PBM); PBM: ~300 nM protein, 6 mM HEPES pH 7.8, 80 mM KCl, 0.5 mM EDTA, 0.5 mM EGTA, 6% glycerol, 35 ng/ul poly-dIdC, 1% milk, 1 h, room temperature; Ap Aiptasia and Nv Nematostella (sea anemones) / Co Capsaspora / Aq Amphimedon (sponge) / Dm Drosophila / Hu human; RHD is the Rel homology domain; high values mean tight binding
Settings in all cases: dsDNA, one strand shown

Assay [1] concerns the target T1, GST-Ap-NF-kB RHD (Exaiptasia pallida (Aiptasia), UniProt A0A913YAJ5 2-422).
T1 sequence: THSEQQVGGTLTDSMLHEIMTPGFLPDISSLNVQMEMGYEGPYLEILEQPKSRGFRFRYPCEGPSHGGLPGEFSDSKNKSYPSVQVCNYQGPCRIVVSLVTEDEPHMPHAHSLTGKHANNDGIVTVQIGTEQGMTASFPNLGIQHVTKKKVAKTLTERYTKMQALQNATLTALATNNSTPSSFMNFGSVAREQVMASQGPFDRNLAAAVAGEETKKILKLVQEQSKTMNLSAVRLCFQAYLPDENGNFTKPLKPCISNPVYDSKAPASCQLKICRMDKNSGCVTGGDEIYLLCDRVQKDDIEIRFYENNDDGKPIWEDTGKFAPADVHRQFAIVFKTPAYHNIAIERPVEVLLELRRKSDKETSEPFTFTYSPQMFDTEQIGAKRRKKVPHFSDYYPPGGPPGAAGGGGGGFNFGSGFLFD

For assay [2], the target named is T2, GST-Nv-NF-kB (Cys allele) (Nematostella vectensis, UniProt E5G601 2-411).
T2 sequence: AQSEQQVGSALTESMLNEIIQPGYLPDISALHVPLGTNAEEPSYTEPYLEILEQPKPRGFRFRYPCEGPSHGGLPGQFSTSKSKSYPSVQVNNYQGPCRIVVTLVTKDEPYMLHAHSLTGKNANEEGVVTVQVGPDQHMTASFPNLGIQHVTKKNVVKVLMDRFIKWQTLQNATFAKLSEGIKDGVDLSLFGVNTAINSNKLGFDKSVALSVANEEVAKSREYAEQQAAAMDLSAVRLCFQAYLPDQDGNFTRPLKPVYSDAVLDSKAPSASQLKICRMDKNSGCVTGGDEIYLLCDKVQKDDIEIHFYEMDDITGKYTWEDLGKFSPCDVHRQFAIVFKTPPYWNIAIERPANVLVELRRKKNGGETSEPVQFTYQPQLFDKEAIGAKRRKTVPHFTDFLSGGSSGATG

Assay [3] has as its target T3, GST-Co-NF-kB (Capsaspora owczarzaki, UniProt F1ARL5 200-546).
T3 sequence: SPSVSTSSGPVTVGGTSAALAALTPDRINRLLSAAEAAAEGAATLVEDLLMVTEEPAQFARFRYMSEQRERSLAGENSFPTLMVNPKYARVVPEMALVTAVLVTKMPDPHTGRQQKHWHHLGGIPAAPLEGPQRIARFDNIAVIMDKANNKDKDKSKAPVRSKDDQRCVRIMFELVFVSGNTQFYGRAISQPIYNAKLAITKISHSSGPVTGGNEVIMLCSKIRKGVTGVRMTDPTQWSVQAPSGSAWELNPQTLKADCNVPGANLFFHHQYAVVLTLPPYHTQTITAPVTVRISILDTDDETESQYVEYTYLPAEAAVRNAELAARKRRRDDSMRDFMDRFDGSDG

Assay [4] addresses T4, GST-Dm-Relish (Drosophila melanogaster, UniProt Q94527 99-473).
T4 sequence: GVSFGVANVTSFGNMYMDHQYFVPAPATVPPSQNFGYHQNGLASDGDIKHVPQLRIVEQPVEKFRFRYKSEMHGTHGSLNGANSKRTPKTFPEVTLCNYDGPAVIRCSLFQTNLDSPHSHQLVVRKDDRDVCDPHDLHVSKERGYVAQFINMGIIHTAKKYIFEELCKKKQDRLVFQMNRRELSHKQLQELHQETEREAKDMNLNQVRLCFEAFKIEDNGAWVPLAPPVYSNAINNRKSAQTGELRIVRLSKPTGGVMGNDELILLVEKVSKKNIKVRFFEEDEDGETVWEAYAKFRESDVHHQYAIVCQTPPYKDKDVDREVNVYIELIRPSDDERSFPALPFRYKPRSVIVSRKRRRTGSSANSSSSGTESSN

In assay [5] the target is T5, GST-Aq-NF-kB (Amphimedon queenslandica, UniProt A9Y5G7 2-389).
T5 sequence: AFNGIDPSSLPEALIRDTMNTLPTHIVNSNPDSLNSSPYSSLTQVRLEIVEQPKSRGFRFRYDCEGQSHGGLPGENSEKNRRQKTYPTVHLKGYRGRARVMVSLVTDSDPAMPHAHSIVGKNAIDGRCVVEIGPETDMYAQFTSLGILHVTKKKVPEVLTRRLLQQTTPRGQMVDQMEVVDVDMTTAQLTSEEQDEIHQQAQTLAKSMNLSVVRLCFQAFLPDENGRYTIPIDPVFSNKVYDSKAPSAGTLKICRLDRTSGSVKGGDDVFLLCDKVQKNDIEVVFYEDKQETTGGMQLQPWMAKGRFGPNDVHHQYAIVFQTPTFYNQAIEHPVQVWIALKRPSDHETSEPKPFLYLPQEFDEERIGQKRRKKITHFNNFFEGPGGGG

With “CCGATTAACATCACGGGAACCCCTGATGTTAATCGGGTCTTGATTCGCTTGACGCTGCTG”, the binding signal worked out at 5.04 z-score in assay [1]; 2.85 z-score in assay [2]; 1.9 z-score in assay [3]; 9.89 z-score in assay [4]; 5.86 z-score in assay [5].

For the sequence “CCGATTAACATCACCCCTCCCCGTGATGTTAATCGGGTCTTGATTCGCTTGACGCTGCTG”, the binding signal came to 5.01 z-score in assay [1]; 3.48 z-score in assay [2]; 4.15 z-score in assay [3]; 3.47 z-score in assay [4]; 3.26 z-score in assay [5].

Regarding “CCGATTAACATCAGGGGAGGAAATGATGTTAATCGGGTCTTGATTCGCTTGACGCTGCTG”, the binding signal in assay [1] stood at 3.45 z-score; in assay [2], 4.2 z-score; in assay [3], 7.38 z-score; in assay [4], 1.91 z-score; in assay [5], 3.51 z-score.

Consider “CCGATTAACATCAAGGAAACCCCTGATGTTAATCGGGTCTTGATTCGCTTGACGCTGCTG”, for which the binding signal in assay [1] was determined as 6.7 z-score; in assay [2], 4.95 z-score; in assay [3], 2.91 z-score; in assay [4], 7.36 z-score; in assay [5], 6.19 z-score.

Turning to “CCGATTAACATCACAAAAATCCCTGATGTTAATCGGGTCTTGATTCGCTTGACGCTGCTG”, the binding signal in assay [1] is 5.86 z-score; in assay [2] it was 6.11 z-score; in assay [3], 2.59 z-score; in assay [4], 8.17 z-score; in assay [5], 6.23 z-score.

For “CCGATTAACATCAAGAAATTACCTGATGTTAATCGGGTCTTGATTCGCTTGACGCTGCTG”, the binding signal in assay [1] came out at 1.26 z-score; in assay [2] it was 2.74 z-score; in assay [4], 3.19 z-score; in assay [5], 2.27 z-score.

Consider “CCGATTAACATCAATAAATACCCTGATGTTAATCGGGTCTTGATTCGCTTGACGCTGCTG”, for which the binding signal in assay [1] turned out to be 3.73 z-score; in assay [2], 5.36 z-score; in assay [3] it was 2.51 z-score; in assay [4], 4.58 z-score; in assay [5], 4.69 z-score.

Consider “CCGATTAACATCAGGGCATTACCTGATGTTAATCGGGTCTTGATTCGCTTGACGCTGCTG”, for which the binding signal in assay [1] is 1.29 z-score; in assay [2], 1.87 z-score; in assay [4] it was 3.33 z-score; in assay [5] it was 4.51 z-score.

Regarding “CCGATTAACATCAGGGATTCTCATGATGTTAATCGGGTCTTGATTCGCTTGACGCTGCTG”, the binding signal came out at 2.96 z-score in assay [1], 1.8 z-score in assay [2], 2.59 z-score in assay [4] and 2.67 z-score in assay [5].

Consider “CCGATTAACATCAGAAATCCCGCTGATGTTAATCGGGTCTTGATTCGCTTGACGCTGCTG”, for which the binding signal in assay [1] amounted to 3.54 z-score; in assay [2] it was 2.85 z-score; in assay [3], 1.57 z-score; in assay [4] it was 4.94 z-score; in assay [5], 3.08 z-score.

As for “CCGATTAACATCAGGATAATCCCTGATGTTAATCGGGTCTTGATTCGCTTGACGCTGCTG”, the binding signal was determined as 4.74 z-score in assay [1]; 3.01 z-score in assay [2]; 1.51 z-score in assay [3]; 2.88 z-score in assay [4]; 5.24 z-score in assay [5].

Regarding “CCGATTAACATCAGGGAAGCACCTGATGTTAATCGGGTCTTGATTCGCTTGACGCTGCTG”, the binding signal came out at 4.67 z-score in assay [1], 5.46 z-score in assay [2], 9.38 z-score in assay [4] and 6.3 z-score in assay [5].

With “CCGATTAACATCAGGGGGTACACTGATGTTAATCGGGTCTTGATTCGCTTGACGCTGCTG”, the binding signal in assay [1] was 4.19 z-score; in assay [2], 2.66 z-score; in assay [3] it was 4.33 z-score; in assay [4], 3.21 z-score; in assay [5] it was 3.31 z-score.

Consider “CCGATTAACATCAATGGGTTTTCTGATGTTAATCGGGTCTTGATTCGCTTGACGCTGCTG”, for which the binding signal in assay [1] is 1.73 z-score; in assay [2] it was 1.21 z-score; in assay [4], 2.88 z-score; in assay [5], 1.85 z-score.
